Several values for one entry are separate records, joined by “and”; a condition that tells them apart may be missing. Identical values can stand only once. Results filed as inconclusive are left out. The source holds several records for some structures; these can differ, active in one and inactive in another. Activity calls are given as the source filed them. Unless noted, the call rests on the fitted dose curve; in most records, active means well fitted curve in either direction with a large enough effect (not every such curve was filed as active); inconclusive means small, poorly fitted or top-dose-only effect, or another doubt; inactive means flat fitted curve, though single readings scatter.
biological target: Cytochrome P450 1A2 (Homo sapiens) (UniProt P05177); test: p450-cyp1a2 (AID 410; calls by dose curve; further: potency means the concentration at half of the fitted maximal effect;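 on activity change, negative = inhibition: -100% = full effect of reference inhibitor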); settings: recombinant CYP1A2, luciferin-ME demethylation, luminescence; series mostly up to 57 µM; activity change, negative = inhibition: at the top concentration
Sequence (P05177 whole entry, looked up): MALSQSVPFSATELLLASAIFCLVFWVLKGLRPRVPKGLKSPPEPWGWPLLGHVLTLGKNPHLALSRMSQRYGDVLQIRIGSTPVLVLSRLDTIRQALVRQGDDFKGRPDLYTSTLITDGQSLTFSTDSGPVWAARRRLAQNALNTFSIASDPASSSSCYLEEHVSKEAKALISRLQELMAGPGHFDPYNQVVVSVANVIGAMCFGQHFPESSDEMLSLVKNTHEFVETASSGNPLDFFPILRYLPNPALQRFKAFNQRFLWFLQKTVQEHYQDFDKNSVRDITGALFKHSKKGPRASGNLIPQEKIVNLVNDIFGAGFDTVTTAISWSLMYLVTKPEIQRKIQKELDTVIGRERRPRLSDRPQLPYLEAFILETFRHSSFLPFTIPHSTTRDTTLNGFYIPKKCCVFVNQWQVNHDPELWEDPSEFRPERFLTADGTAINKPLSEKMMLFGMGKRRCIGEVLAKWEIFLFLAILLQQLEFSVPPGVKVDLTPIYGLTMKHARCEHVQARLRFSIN
Outline: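 Luminescent demethylation readout: Luciferin-ME (100uM, equal to Km) turned over by 20nM CYP1A2 for 60 min at room temperature after NADPH regeneration addition, following 10 min compound preincubation. Normalization used 57 uM furafylline as full inhibition.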

**Q.** Which Potency does the source give for `CCS(=O)(=O)Nc1cccc(C(=C2CCCCC2)c2cnc[nH]2)c1` here?
**A.** The Potency was 0.316 µM (active).

**Q.** Which Potency does the source give for `Clc1cc(I)cc(Cl)c1NC1=NCCN1` here?
**A.** The Potency was 15.8 µM (active).

**Q.** With `NC(=O)c1cc(N2CC2)c([N+](=O)[O-])cc1[N+](=O)[O-]` as the compound, how does the “activity change, negative = inhibition” value read?
**A.** The value was -19.6% (inactive).

**Q.** Which “activity change, negative = inhibition” value does the source give for `N#CC(C#N)=Cc1cc(O)c(O)c(O)c1` here?
**A.** The value was -7.2% (inactive).

**Q.** With `CN1CCc2cc(O)cc3c2[C@H]1Cc1ccc(O)c(O)c1-3` as the compound, how does the Potency read?
**A.** The Potency was 12.6 µM (active).

**Q.** Which “activity change, negative = inhibition” value does the source give for `O=[N+]([O-])c1cc(O)c(O)c([N+](=O)[O-])c1` here?
**A.** Its value is 1.1% (inactive).

**Q.** With `NCCc1c[nH]c2ccc(C(N)=O)cc12` as the compound, how does the Potency read?
**A.** The Potency was 6.31 µM (active) and 1.26 µM (active).

**Q.** For `Cc1[nH]c2ccc(O)cc2c1CCN`, which Potency is on record?
**A.** Its Potency is 31.6 µM (active).

**Q.** For `O=S1(=O)N(CCN2CC=C(c3c[nH]c4cc(F)ccc34)CC2)c2cccc3c2N1CCC3`, which Potency is on record?
**A.** Its Potency is 3.98 µM (active).

**Q.** With `O=[N+]([O-])c1ccc2nc(N3CCNCC3)ccc2c1` as the compound, how does the Potency read?
**A.** Its Potency is 2 µM (active).

**Q.** With `CN(N=O)c1ccc(O)c(O)c1` as the compound, how does the “activity change, negative = inhibition” value read?
**A.** Its value is -8.3% (inactive).

**Q.** Which “activity change, negative = inhibition” value does the source give for `NCCCP(=O)(O)O` here?
**A.** Its value is 3.5% (inactive).

**Q.** For `CNC(=O)OCC[N+](C)(C)C`, which “activity change, negative = inhibition” value is on record?
**A.** Its value is 10.7% (inactive).

**Q.** With `CCCN(CCC)[C@@H]1CCc2cccc(O)c2C1` as the compound, how does the Potency read?
**A.** Its Potency is “inactive and 31.6 µM (active)”.

**Q.** For `CC(C)NP(=O)(NC(C)C)OP(=O)(NC(C)C)NC(C)C`, which “activity change, negative = inhibition” value is on record?
**A.** Its value is 5.1% (inactive).

**Q.** With `CCCN(CCC)CCc1c[nH]c2ccc(C(N)=O)cc12` as the compound, how does the Potency read?
**A.** Its Potency is 15.8 µM (active).

**Q.** With `CCC1(C)CC(=O)NC(=O)C1` as the compound, how does the “activity change, negative = inhibition” value read?
**A.** Its value is -2.9% [at 25.6 µM] (inactive).

**Q.** Which Potency does the source give for `CN1CCC(c2c[nH]c3ccc(O)cc23)CC1` here?
**A.** Its Potency is 31.6 µM (active).

**Q.** For `NCCc1ccc(S(=O)(=O)F)cc1`, which Potency is on record?
**A.** The Potency was 15.8 µM (active).

**Q.** For `c1ccc2cc(CC3=NCCN3)ccc2c1`, which “activity change, negative = inhibition” value is on record?
**A.** The value was 2.5% (inactive).

**Q.** For `CP(=O)(O)C1=CCNCC1`, which “activity change, negative = inhibition” value is on record?
**A.** Its value is 5.7% (inactive).

**Q.** With `CC(C)(C)c1cc(C=C(C#N)C#N)cc(C(C)(C)C)c1O` as the compound, how does the Potency read?
**A.** Its Potency is 10 µM (active).

**Q.** Which Potency does the source give for `c1ccc2c(N3CCNCC3)cccc2c1` here?
**A.** Its Potency is 10 µM (active).

tested on: not listed separately; test: NFAT Signaling Pathway (AID 444); settings: Jurkat NFAT-bla M1, carbachol, beta-lactamase ratio, 5 h; at 38 µM (top of the series) unless noted;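 further: carbachol stimulus at about its EC50 of 1 µM final; on the % scale 0 is the no-effect control and ±100 the full control effect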
Outline: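 Jurkat cells carrying an NFAT-driven β-lactamase reporter and co-transfected muscarinic M1 receptor were treated with compound plus carbachol (1 uM final, an EC50 level) for 5 h at 37 °C. CCF4 loading followed for 1 h at RT; 460/530 nm ratio gave %activity.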

**Q.** For `CCS(=O)(=O)Nc1cccc(C(=C2CCCCC2)c2cnc[nH]2)c1`, which activity change, negative = inhibition is on record?
**A.** The activity change, negative = inhibition was 4.67% (inactive).

**Q.** For `Clc1cc(I)cc(Cl)c1NC1=NCCN1`, which activity change, negative = inhibition is on record?
**A.** Its activity change, negative = inhibition is -4.12% (inactive).

**Q.** Which activity change, negative = inhibition does the source give for `NC(=O)c1cc(N2CC2)c([N+](=O)[O-])cc1[N+](=O)[O-]` here?
**A.** The activity change, negative = inhibition was 1.65% (inactive).

**Q.** Which activity change, negative = inhibition does the source give for `N#CC(C#N)=Cc1cc(O)c(O)c(O)c1` here?
**A.** The activity change, negative = inhibition was -8.53% (inactive).

**Q.** Which activity change, negative = inhibition does the source give for `CN1CCc2cc(O)cc3c2[C@H]1Cc1ccc(O)c(O)c1-3` here?
**A.** The activity change, negative = inhibition was -24.8% (inactive).

**Q.** For `O=[N+]([O-])c1cc(O)c(O)c([N+](=O)[O-])c1`, which activity change, negative = inhibition is on record?
**A.** Its activity change, negative = inhibition is 3.02% (inactive).

**Q.** With `Clc1ccc(N2C[C@H]3CC[C@@H](C2)N3)nn1` as the compound, how does the activity change, negative = inhibition read?
**A.** The activity change, negative = inhibition was -11.9% (inactive).

**Q.** Which activity change, negative = inhibition does the source give for `NCCc1c[nH]c2ccc(C(N)=O)cc12` here?
**A.** The activity change, negative = inhibition was 4.42% (inactive).

**Q.** For `Cc1[nH]c2ccc(O)cc2c1CCN`, which activity change, negative = inhibition is on record?
**A.** Its activity change, negative = inhibition is 10.3% (inactive).

**Q.** With `O=S1(=O)N(CCN2CC=C(c3c[nH]c4cc(F)ccc34)CC2)c2cccc3c2N1CCC3` as the compound, how does the activity change, negative = inhibition read?
**A.** Its activity change, negative = inhibition is -17.5% (inactive).

**Q.** Which activity change, negative = inhibition does the source give for `O=[N+]([O-])c1ccc2nc(N3CCNCC3)ccc2c1` here?
**A.** Its activity change, negative = inhibition is 4.11% (inactive).

**Q.** Which activity change, negative = inhibition does the source give for `CN(N=O)c1ccc(O)c(O)c1` here?
**A.** Its activity change, negative = inhibition is 0.97% (inactive).

**Q.** Which activity change, negative = inhibition does the source give for `NCCCP(=O)(O)O` here?
**A.** Its activity change, negative = inhibition is -4.18% (inactive).

**Q.** With `CC(C)[C@@]1(NC(=O)[C@@H]2C[C@@H]3c4cccc5[nH]cc(c45)C[C@H]3N(C)C2)O[C@@]2(O)[C@@H]3CCCN3C(=O)[C@H](Cc3ccccc3)N2C1=O` as the compound, how does the activity change, negative = inhibition read?
**A.** The activity change, negative = inhibition was -22.9% [at 17.2 µM] (inactive).

**Q.** Which activity change, negative = inhibition does the source give for `CNC(=O)OCC[N+](C)(C)C` here?
**A.** Its activity change, negative = inhibition is 3.8% (inactive).

**Q.** Which activity change, negative = inhibition does the source give for `CCCN(CCC)[C@@H]1CCc2cccc(O)c2C1` here?
**A.** Its activity change, negative = inhibition is -1.36% (inactive).

**Q.** For `CC(C)NP(=O)(NC(C)C)OP(=O)(NC(C)C)NC(C)C`, which activity change, negative = inhibition is on record?
**A.** The activity change, negative = inhibition was -0.786% (inactive).

**Q.** With `CCCN(CCC)CCc1c[nH]c2ccc(C(N)=O)cc12` as the compound, how does the activity change, negative = inhibition read?
**A.** Its activity change, negative = inhibition is -26.6% (inactive).

**Q.** With `C[N+](C)(C)CCOC(=O)CBr` as the compound, how does the activity change, negative = inhibition read?
**A.** The activity change, negative = inhibition was 13.9% (inactive).

**Q.** Which activity change, negative = inhibition does the source give for `CCCN(CCC)CCc1ccc(O)c(O)c1` here?
**A.** Its activity change, negative = inhibition is -10.2% (inactive).

**Q.** Which activity change, negative = inhibition does the source give for `CCC1(C)CC(=O)NC(=O)C1` here?
**A.** The activity change, negative = inhibition was -6.48% [at 17.2 µM] (inactive).

**Q.** With `CN1CCC(c2c[nH]c3ccc(O)cc23)CC1` as the compound, how does the activity change, negative = inhibition read?
**A.** Its activity change, negative = inhibition is -5.82% (inactive).

**Q.** Which activity change, negative = inhibition does the source give for `C[N+](C)(C)CC#CCOC(=O)Nc1cccc(Cl)c1` here?
**A.** The activity change, negative = inhibition was 11.3% (inactive).

**Q.** Which activity change, negative = inhibition does the source give for `C[N+]1(C)CCc2cc3c(cc2[C@H]1[C@@H]1OC(=O)c2c1ccc1c2OCO1)OCO3` here?
**A.** Its activity change, negative = inhibition is -19.2% [at 17.2 µM] (inactive).

**Q.** For `NCCc1ccc(S(=O)(=O)F)cc1`, which activity change, negative = inhibition is on record?
**A.** The activity change, negative = inhibition was 2.53% (inactive).

**Q.** For `c1ccc2cc(CC3=NCCN3)ccc2c1`, which activity change, negative = inhibition is on record?
**A.** Its activity change, negative = inhibition is -0.608% (inactive).

**Q.** With `NC(=O)COc1c(F)cc(SCCNS(=O)(=O)c2ccccc2)cc1F` as the compound, how does the activity change, negative = inhibition read?
**A.** The activity change, negative = inhibition was 20.9% (inactive).

**Q.** Which activity change, negative = inhibition does the source give for `O=S(=O)(O)c1cc(O)ccc1O` here?
**A.** The activity change, negative = inhibition was -8.18% [at 17.2 µM] (inactive).

**Q.** With `CP(=O)(O)C1=CCNCC1` as the compound, how does the activity change, negative = inhibition read?
**A.** Its activity change, negative = inhibition is -1.42% (inactive).

**Q.** Which activity change, negative = inhibition does the source give for `CC(C)(C)c1cc(C=C(C#N)C#N)cc(C(C)(C)C)c1O` here?
**A.** Its activity change, negative = inhibition is -108% (active).

**Q.** For `c1ccc2c(N3CCNCC3)cccc2c1`, which activity change, negative = inhibition is on record?
**A.** The activity change, negative = inhibition was -26.6% (inactive).
